Source: PubChem BioAssay
SKOV3 invasion = inhibitors of ovarian cancer cell adhesion and invasion in omental model; SKOV3ip1-GFP adhesion/invasion on 3D omental model, fluorescence; Potency, µM (series often up to 45.8 µM), for the others: at the highest dose activity change, negative = inhibition, usual class: inhibitors; actives 0.1% (n = 46,000); AID 1963576;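 further: potency means the concentration at half of the fitted maximal effect; plate controls were DMSO wells for no effect and tomatine positive control wells for full effect; nearly all actives have a fitted effect of over 65% in size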
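qHTS, 4-pt dose (0.36-46 umol/L); SKOV3ip1-GFP, 1,200 cells/well, no FBS; primary omental fibroblast/mesothelial co-culture 48 h pre-grown; 2 h RT + 16 h 37 C; PBS wash, 4% PFA; GFP count 488/509 nm.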
HTT promoter inh = inhibitors of huntingtin promoter activity; actives 0.93% (n = 48,000); Potency, µM (top dose mostly 57.5 µM), inactives show top-dose activity change, negative = inhibition, hits mostly inhibitors; HEK293 HTT promoter firefly luciferase reporter, 24 h; further: potency means the concentration at half of the fitted maximal effect; nearly all actives have a fitted effect of over 50% in size
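Quantitative HTS used concentration series of up to 57.5 uM final on HEK293 luciferase reporter cells, 24 h at 37 degrees C. Readout was Dual-Glo firefly luminescence.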
pS6 MEF inh = inhibitors of mTORC1 signaling in Tsc2-/- p53-/- MEF cells. Tsc2-/- p53-/- MEF, phospho-rpS6 immunofluorescence/PI, 24 h. Potency, µM (series often up to 38.3 µM), inactives show at the highest dose activity change, negative = inhibition, actives largely listed as inhibitors. actives 0.78% (n = 44,000). AID 493208;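 further: potency means the concentration at half of the fitted maximal effect; plate controls were DMSO for no effect and rapamycin for full effect; nearly all actives have a fitted effect of over 50% in size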
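Tsc2-/-, p53-/- MEFs (empty-vector stable line) in DMEM + 10% FBS were treated with compounds 24 h at 37 degree Celsius, fixed, and immunostained for phospho-rpS6 (Alexa-488) with propidium iodide counterstain. Laser-scanning cytometry gave % positive cells, normalized against 7.5 nM rapamycin and DMSO.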
HTT-AS act = activates huntingtin-antisense promoter activity | HEK293 HTT-AS promoter firefly luciferase reporter, 24 h; response scale: percent change from vehicle, -100% = no light | Potency, µM (top dose mostly 57.5 µM), for inactives: at the top dose activity change, positive = activation, hits mostly activators | actives 0.24% (n = 48,000); further: potency means the concentration at half of the fitted maximal effect; nearly all actives have a fitted effect of over 55% in size
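Luminescence was read after Dual-Glo reagent and a 10 min room-temperature incubation. Values were normalized to vehicle (0% activity) and zero RLU (-100% activity). Reporter HEK293 cells had been exposed to compounds (up to 57.5 uM final) for 24 h.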
PMP22 txn = modulates PMP22 transcription in S16 Schwann cells. S16 Pmp22-F2sN Schwann cells, FLuc/NLuc coincidence luminescence, 24 h. Potency, µM (doses to about 57.5 µM), inactives show at the top dose activity change, negative = inhibition, actives largely listed as inhibitors. actives 2% (n = 43,000); active means clear falling dose curves in both reporters; inconclusive means both reporters move, but less clearly or upward; inactive means either reporter flat; the % is the NLuc reporter signal; further: potency means the concentration at half of the fitted maximal effect; on the % scale 0 is the no-effect control and ±100 the full control effect
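Reporter cells (S16 Pmp22-F2sN, 500–1,000 per well) exposed to compounds for 24 h, 37C, 5% CO2; lysis with FLuc read after 10 min, then Stop&Glo and NLuc read after 10 min.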
S16 viability = cytotoxicity in S16 Pmp22-F2sN Schwann cells. Potency, µM (doses to about 57.5 µM), inactives show at the top dose activity change, negative = cytotoxicity, actives largely listed as cytotoxic. S16 Pmp22-F2sN Schwann cells (luciferase reporters placed in the Pmp22 gene) viability, CellTiter-Glo, 24 h. AID 1508642. actives 0.48% (n = 43,000); further: potency means the concentration at half of the fitted maximal effect; on the % scale 0 is the no-effect control and ±100 the full control effect; nearly all actives have a fitted effect of over 65% in size
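CellTiter-Glo counter-screen, qHTS, 1536-well. Cells: S16(c9) Pmp22-F2sN, 500-1,000/well in DMEM + 10% FBS. Cpd 23 nL pin transfer, 24 h, 37C/5% CO2. Read: luminescence, CCD imager.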
NLuc saturating = counter-screen for PMP22 expression modulators: NanoLuc inhibition, saturating substrate; shares compounds with PMP22 txn; Potency, µM (highest dose often 57.5 µM), for the others: at the top dose activity change, negative = inhibition, actives largely listed as inhibitors; actives 4% (n = 690); AID 1508638; Secreted NLuc enzyme (filtered S16 cell medium), Nano-Glo luminescence; further: potency means the concentration at half of the fitted maximal effect; on the % scale 0 is the no-effect control and ±100 the full control effect
NLuc Km ctr = inhibits NanoLuc under Km conditions, PMP22 counter-screen. actives 5% (n = 690). shares compounds with PMP22 txn. AID 1508639. Potency, µM (top dose mostly 57.5 µM), without a hit: at the highest dose activity change, negative = inhibition, usual class: inhibitors. secreted NLuc enzyme, coelenterazine luminescence, Km conditions; further: potency means the concentration at half of the fitted maximal effect; on the % scale 0 is the no-effect control and ±100 the full control effect
FLuc counter = inhibits firefly luciferase, PMP22 counter-screen | shares compounds with PMP22 txn | 690 tested, under 10 active | purified P. pyralis FLuc, luminescence, 10 min | Potency, µM (top dose mostly 57.5 µM), for the others: at the highest dose activity, negative = inhibition, most hits filed as inhibitors; further: % of control where 0% means no effect
Target sequence (P08659 whole entry, looked up): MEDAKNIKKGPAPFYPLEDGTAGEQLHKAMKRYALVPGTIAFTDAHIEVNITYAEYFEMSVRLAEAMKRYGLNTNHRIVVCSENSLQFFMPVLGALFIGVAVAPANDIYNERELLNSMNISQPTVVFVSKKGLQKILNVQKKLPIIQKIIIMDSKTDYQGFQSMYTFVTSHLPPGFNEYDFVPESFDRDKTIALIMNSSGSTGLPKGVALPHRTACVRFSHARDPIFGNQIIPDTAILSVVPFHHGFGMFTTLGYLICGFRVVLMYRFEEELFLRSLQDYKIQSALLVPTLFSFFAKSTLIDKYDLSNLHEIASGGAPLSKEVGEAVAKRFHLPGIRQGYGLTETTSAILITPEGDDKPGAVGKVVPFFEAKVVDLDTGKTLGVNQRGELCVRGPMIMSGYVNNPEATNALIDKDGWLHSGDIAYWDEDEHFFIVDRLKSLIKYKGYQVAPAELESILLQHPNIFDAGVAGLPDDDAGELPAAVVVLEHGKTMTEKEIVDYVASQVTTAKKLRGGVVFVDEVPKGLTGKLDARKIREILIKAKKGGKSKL
S16 viab conf = S16 Schwann cell cytotoxicity, confirmatory; S16 Schwann cells viability, CellTiter-Glo ATP luminescence, 24 h; Potency, µM (top dose mostly 57.5 µM), inactives show top-dose activity change, negative = viability loss, actives largely listed as cytotoxic; AID 1508641; shares compounds with PMP22 txn; actives 7% (n = 690); further: potency means the concentration at half of the fitted maximal effect; on the % scale 0 is the no-effect control and ±100 the full control effect
PMP22 txn conf = PMP22 transcription modulation, confirmatory | shares compounds with PMP22 txn | S16 Schwann cells Pmp22-F2sN, dual luciferase, 24 h | Potency, µM (doses to about 57.5 µM), inactives show at the top dose activity change, negative = inhibition, most hits filed as inhibitors | actives 22% (n = 690) | AID 1508646; active means clear falling dose curves in both reporters; inconclusive means both reporters move, but less clearly or upward; inactive means either reporter flat; the % is the FLuc reporter signal; further: potency means the concentration at half of the fitted maximal effect
PMP22 HiBiT cnf = rat PMP22 protein level modulation, confirmatory; shares compounds with PMP22 txn; S16 Schwann cells Pmp22-HiBiT, luminescence, 48 h; Potency, µM (highest dose often 27.9 µM), for inactives: at the top dose activity change, negative = inhibition, most hits filed as inhibitors; 95 tested, under 10 active
Target sequence (P25094 whole entry, looked up): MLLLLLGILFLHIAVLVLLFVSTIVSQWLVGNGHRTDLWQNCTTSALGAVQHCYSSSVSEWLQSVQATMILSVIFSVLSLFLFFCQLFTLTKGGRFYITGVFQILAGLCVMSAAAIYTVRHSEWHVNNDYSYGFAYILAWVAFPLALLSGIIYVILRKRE
Starred values were filed as active, the others as inactive; i = inactive; ? = inconclusive; nt = no result given. A selection: hits, their analogues and other compounds. The true share with any hit is near 3.6%. Unless noted, the call rests on the fitted dose curve; in most records, active means well fitted curve in the direction sought with a large enough effect; inconclusive means small, poorly fitted or top-dose-only effect, or another doubt; inactive means no such curve, though single readings can be large; an effect the other way counts as inactive or inconclusive.

SMILES	SKOV3 invasion	HTT promoter inh	pS6 MEF inh	HTT-AS act	PMP22 txn	S16 viability	NLuc saturating	NLuc Km ctr	FLuc counter	S16 viab conf	PMP22 txn conf	others
C#Cc1cccc(Nc2ncnc3cc(OCCOC)c(OCCO)cc23)c1	4.5%	?	nt	-36.0%	nt	nt	nt	nt	nt	nt	nt
C#C[C@]1(O)CC[C@@H]2[C@@H]3CCC4=CC(=O)CC[C@@H]4[C@H]3CC[C@@]21CC	-2.9%	-9.5%	nt	-27.7%	nt	nt	nt	nt	nt	nt	nt
O=C(NCCC1=CCCCC1)c1ccc2c(c1)N(Cc1ccccc1)C(=O)c1ccccc1S2=O (configuration not stated)	i	-29.8%	1.7%	-33.8%	12.7µM*	-9.0%	-7.7%	5.1%	6.4%	-11.1%	-35.8%
COc1ccccc1CNc1nc2c(S(=O)(=O)c3ccc(C)c(C)c3)nnn2c2ccc(Cl)cc12	4.8%	9.1%	0.4%	18.0%	6.31µM*	1.6%	-0.8%	-1.1%	-2.4%	21.7µM*	7.74µM*
N#CC(=C(N)Sc1ccc(N)cc1)c1ccccc1C(F)(F)F	6.9%	-3.8%	nt	-10.5%	nt	nt	nt	nt	nt	nt	nt
CC1(COc2ccc3c(c2)ncn3-c2ccc3cccc(N4CCC(N)CC4)c3n2)COC1	-3.6%	?	nt	-50.6%	nt	nt	nt	nt	nt	nt	nt
COc1ccc(/C=C/C(=O)Nc2ccc3nc(N4CCC(C)CC4)cc(C)c3c2)cc1OC	?	?	?	-28.6%	?	?	nt	nt	nt	nt	nt
COc1ccc(NC(=O)N2CCc3c(sc4c3CCCC4)C2c2ccc(F)cc2)cc1 (configuration not stated)	-1.0%	?	19.9%	-22.2%	15.2µM*	?	-11.6%	-13.3%	2.1%	?	-30.2%
Cc1cc(Nc2sc(C(=O)c3ccc(F)cc3)c(N)c2C(=O)Nc2ccc(F)cc2)ccc1Cl	?	?	-11.2%	-18.6%	6.31µM*	?	-19.4%	?	3.3%	?	6.11µM*
CCCCCOC(=O)Nc1nc(=O)n([C@@H]2O[C@H](C)[C@@H](O)C2O)cc1F (some centres not stated)	4.7%	-2.6%	nt	9.8%	nt	nt	nt	nt	nt	nt	nt
Cc1ccc(NC(=O)CSc2nc(-c3ccc(F)cc3)nc3c2Cc2c(CO)cnc(C)c2O3)cc1C	13.3%	-14.4%	-1.4%	-11.3%	9.4%	-0.2%	nt	nt	nt	nt	nt
Cc1cccc(C(=O)Nc2cccc(C(=O)OCc3cc(=O)n4nc(C(C)C)sc4n3)c2)c1	29.6%	5.2%	13.0%	11.6%	12.9µM*	-7.1%	1.7%	0.4%	?	-14.5%	30.4%
Cc1cccc(C)c1Nc1c(-c2ccsc2)nc2ccc(Cl)cn12	6.2%	-9.5%	-14.1%	-15.3%	-13.0%	-12.1%	nt	nt	nt	nt	nt
CCC(Sc1nncn2c1cc1occc12)C(=O)Nc1ccc(C)c(Cl)c1 (configuration not stated)	4.2%	-21.5%	0.0%	?	16.8µM*	?	?	?	-15.6%	-4.5%	?
O=C(Nc1cccc(C(F)(F)F)c1)c1ccc2snnc2c1	15.4%	-6.7%	0.1%	-13.8%	-6.6%	-2.3%	nt	nt	nt	nt	nt
Cc1cccc(NC(=O)N2CCc3c(sc4c3CCCC4)C2c2ccc(F)cc2)c1 (configuration not stated)	2.5%	?	8.2%	-24.4%	-14.3%	-22.4%	nt	nt	nt	nt	nt
Cc1c(Cl)cccc1Nc1nn2c(=O)c3ccc(C(=O)NCCc4ccccc4)cc3nc2s1	i	-12.8%	-3.0%	-5.0%	10µM*	?	-15.2%	?	0.9%	27.3µM*	14.5µM*
CC=C1NC(=O)[C@H]2CSSCCC=C[C@H](CC(=O)N[C@H](C(C)C)C(=O)N2)OC(=O)[C@H](C(C)C)NC1=O	-15.5%	19.8%	nt	?	nt	nt	nt	nt	nt	nt	nt
COc1cc2ncnc(Nc3ccc(F)c(Cl)c3)c2cc1NC(=O)C=CCN1CCCCC1	-1.3%	-0.9%	nt	-20.6%	nt	nt	nt	nt	nt	nt	nt
Cc1cccc(N2CCN(C(=O)c3cccc(-n4c(C)nc5cccnc54)c3)CC2)c1C	8.4%	?	-16.2%	-31.6%	12.7µM*	0.0%	?	?	4.8%	10.5%	-4.0%
Cc1cc(Nc2cccc(C(F)(F)F)c2)ncn1	8.8%	-15.2%	0.1%	-11.2%	3.8%	0.5%	nt	nt	nt	nt	nt
COc1c(Cl)cc(Cl)cc1/C=C(\C#N)c1nc2ccccc2[nH]1	i	2.4%	-9.2%	-6.4%	11.3µM*	?	?	?	6.1%	-18.6%	?
Cc1ccc(CNC(=O)Cn2c(=O)n(Cc3ccccc3)c(=O)c3sc4ccccc4c32)cc1	32.3%	-7.2%	0.9%	-15.2%	13.4µM*	4.5%	-1.1%	7.0%	8.6%	-19.5%	19.3µM*
COc1cc(C)c(C=CC(C)=CC=CC(C)=CC(=O)O)c(C)c1C	-21.8%	14.9%	nt	-0.1%	nt	nt	nt	nt	nt	nt	nt
COc1ccc(N2CCN(CCCNC(=O)c3ccc4nc(Cc5ccccc5)oc4c3)CC2)cc1	?	?	-4.2%	-26.2%	18.9µM*	?	?	?	-2.3%	?	?
COc1cc(OC)cc(C(=O)Nc2ccc(-c3nc4ccccc4s3)c(C)c2)c1	1.2%	35.8%	-2.4%	24.8%	10.6%	2.7%	nt	nt	nt	nt	nt
